Results published in PubChem BioAssay (EPA / NIEHS).
The source made the active and inactive calls. How the source made its calls: active means hit-call score of the fitted dose curve at least 0.9, where 1 is the maximum; inactive means score below 0.9.

read-out: Bcl-2 (BID) gene, BID (gene 637); test: LTEA_HepaRG_BID: Life Technologies and Expression Analysis (LTEA) Assay for Bcl-2 (BID) gene using HepaRG (AID 2283476); conditions: mRNA level, 48 h; actives raise or lower the signal
Outline: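 HepaRG, 48 h exposure, 8-pt half-log series, top 100 uM, 0.5% DMSO vehicle, duplicates. Readout: BID mRNA by TaqMan qRT-PCR; housekeeping-normalized; bidirectional curve fit vs DMSO baseline.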

Chain of Caspase-3 (Homo sapiens) (P42574 whole entry, looked up): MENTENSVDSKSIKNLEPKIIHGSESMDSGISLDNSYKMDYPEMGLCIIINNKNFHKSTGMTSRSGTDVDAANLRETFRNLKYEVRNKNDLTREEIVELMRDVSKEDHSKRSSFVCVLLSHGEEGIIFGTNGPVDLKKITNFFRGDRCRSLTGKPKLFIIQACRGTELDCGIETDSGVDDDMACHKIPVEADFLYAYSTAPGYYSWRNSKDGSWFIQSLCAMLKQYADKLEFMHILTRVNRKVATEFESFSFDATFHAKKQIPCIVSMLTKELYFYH

Row | SMILES | outcome | AC50
1 | CNC(=O)Oc1cccc2ccccc12 | inactive | 
2 | CCSC(=O)N1CCCCCC1 | inactive | 
3 | COc1ccc(-c2ccccc2)cc1NNC(=O)OC(C)C | inactive | 
4 | CC(C)=CC1C(C(=O)OCc2coc(Cc3ccccc3)c2)C1(C)C (configuration not stated) | inactive | 
5 | OC(c1ccc(Cl)cc1)(c1ccc(Cl)cc1)C(Cl)(Cl)Cl |  | 85 µM (active)
6 | COC(=O)NS(=O)(=O)c1ccc(N)cc1 | inactive | 
7 | CC(C)Oc1cccc(NC(=O)c2ccccc2C(F)(F)F)c1 | inactive | 
8 | CS(=O)(=O)c1cc(C(F)(F)F)ccc1C(=O)c1cnoc1C1CC1 | inactive | 
9 | CCOP(=O)(OCC)Oc1nc(Cl)c(Cl)cc1Cl | inactive | 
10 | CCOP(=S)(OCC)Oc1nc(Cl)n(C(C)C)n1 | inactive | 
11 | CCOc1nc(F)cc2nc(S(=O)(=O)Nc3c(Cl)cccc3Cl)nn12 | inactive | 
12 | COP(=S)(OC)SCn1nnc2ccccc2c1=O | inactive | 
13 | CNC(=O)N(C)c1nnc(C(C)(C)C)s1 | inactive | 
14 | Clc1nc(Cl)nc(Nc2ccccc2Cl)n1 | inactive | 
15 | Nc1c(Cl)c(Cl)nc(C(=O)O)c1Cl | inactive | 
16 | Nc1c(Cl)c(F)nc(OCC(=O)O)c1Cl | inactive | 
17 | CC1(C)CCC(=Cc2ccc(Cl)cc2)C1(O)Cn1cncn1 (configuration not stated) | inactive | 
18 | CSC(=O)c1c(C(F)F)nc(C(F)(F)F)c(C(=O)SC)c1CC(C)C | inactive | 

Row | SMILES | outcome | AC50
19 | CCCCC(C#N)(Cn1cncn1)c1ccc(Cl)cc1 (configuration not stated) | inactive | 
20 | O=C(O)c1c(Cl)ccc2cc(Cl)cnc12 | inactive | 
21 | O=P(O)(O)CCCl | inactive | 
22 | Cc1cnc(C2=NC(C)(C(C)C)C(=O)N2)c(C(=O)O)c1 (configuration not stated) | inactive | 
23 | CCOC(=O)C(C)OC(=O)c1cc(Oc2ccc(C(F)(F)F)cc2Cl)ccc1[N+](=O)[O-] (configuration not stated) | inactive | 
24 | COC(=O)N(C(=O)N1CO[C@@]2(C(=O)OC)Cc3cc(Cl)ccc3C2=N1)c1ccc(OC(F)(F)F)cc1 | inactive | 
25 | CC1(C)C(C=C(Cl)Cl)C1C(=O)OC(C#N)c1cccc(Oc2ccccc2)c1 (configuration not stated) | inactive | 
26 | Cc1cc(C)nc(Nc2ccccc2)n1 | inactive | 
27 | O=c1n(Cl)c(=O)n(Cl)c(=O)n1Cl | inactive | 
28 | CO/N=C(/C1=NOCCO1)c1ccccc1Oc1ncnc(Oc2ccccc2Cl)c1F | inactive | 
29 | COCC(=O)N(c1c(C)cccc1C)C(C)C(=O)OC (configuration not stated) | inactive | 
30 | C=CCOC(=O)C(C)(C)OC(=O)c1cc(-n2c(=O)cc(C(F)(F)F)n(C)c2=O)ccc1Cl | inactive | 
31 | COC(=O)c1c(C(F)F)nc(C(F)(F)F)c(C2=NCCS2)c1CC(C)C | inactive | 
32 | CN=C=S | inactive | 
33 | CC(C)NC(=O)N1CC(=O)N(c2cc(Cl)cc(Cl)c2)C1=O | inactive | 
34 | COc1cc(OC)nc(NC(=O)NS(=O)(=O)c2ncccc2OCC(F)(F)F)n1 | inactive | 
35 | COP(=O)(OC)O/C(C)=C/C(=O)N(C)C | inactive | 
36 | CCOc1cc(C(C)(C)C)ccc1C1COC(c2c(F)cccc2F)=N1 (configuration not stated) | inactive | 

read-out: Caspase-3 (Homo sapiens) (UniProt P42574); test: LTEA_HepaRG_CASP3: Life Technologies and Expression Analysis (LTEA) Assay for cysteine-aspartic acid protease (CASP3) using HepaRG (AID 2283477); conditions: mRNA level, 48 h; actives raise or lower the signal
Outline: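 Differentiated HepaRG cells, plated 48 h, were treated in duplicate in serum-free induction medium for 48 h with eight half-log concentrations up to 100 uM in 0.5% DMSO. CASP3 mRNA measured by qRT-PCR, normalized to ACTB, GAPDH, POLR2A.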

Row | SMILES | outcome | AC50
37 | CNC(=O)Oc1cccc2ccccc12 | inactive | 
38 | CCSC(=O)N1CCCCCC1 | inactive | 
39 | COc1ccc(-c2ccccc2)cc1NNC(=O)OC(C)C | inactive | 
40 | CC(C)=CC1C(C(=O)OCc2coc(Cc3ccccc3)c2)C1(C)C (configuration not stated) | inactive | 
41 | OC(c1ccc(Cl)cc1)(c1ccc(Cl)cc1)C(Cl)(Cl)Cl |  | 50 µM (active)
42 | COC(=O)NS(=O)(=O)c1ccc(N)cc1 | inactive | 
43 | CC(C)Oc1cccc(NC(=O)c2ccccc2C(F)(F)F)c1 | inactive | 
44 | CS(=O)(=O)c1cc(C(F)(F)F)ccc1C(=O)c1cnoc1C1CC1 | inactive | 
45 | CCOP(=O)(OCC)Oc1nc(Cl)c(Cl)cc1Cl | inactive | 
46 | CCOP(=S)(OCC)Oc1nc(Cl)n(C(C)C)n1 | inactive | 
47 | CCOc1nc(F)cc2nc(S(=O)(=O)Nc3c(Cl)cccc3Cl)nn12 | inactive | 
48 | COP(=S)(OC)SCn1nnc2ccccc2c1=O | inactive | 
49 | CNC(=O)N(C)c1nnc(C(C)(C)C)s1 | inactive | 
50 | Clc1nc(Cl)nc(Nc2ccccc2Cl)n1 | inactive | 
51 | Nc1c(Cl)c(Cl)nc(C(=O)O)c1Cl | inactive | 
52 | Nc1c(Cl)c(F)nc(OCC(=O)O)c1Cl | inactive | 
53 | CC1(C)CCC(=Cc2ccc(Cl)cc2)C1(O)Cn1cncn1 (configuration not stated) | inactive | 
54 | CSC(=O)c1c(C(F)F)nc(C(F)(F)F)c(C(=O)SC)c1CC(C)C | inactive | 

Row | SMILES | outcome | AC50
55 | CCCCC(C#N)(Cn1cncn1)c1ccc(Cl)cc1 (configuration not stated) | inactive | 
56 | O=C(O)c1c(Cl)ccc2cc(Cl)cnc12 | inactive | 
57 | O=P(O)(O)CCCl | inactive | 
58 | Cc1cnc(C2=NC(C)(C(C)C)C(=O)N2)c(C(=O)O)c1 (configuration not stated) | inactive | 
59 | CCOC(=O)C(C)OC(=O)c1cc(Oc2ccc(C(F)(F)F)cc2Cl)ccc1[N+](=O)[O-] (configuration not stated) | inactive | 
60 | COC(=O)N(C(=O)N1CO[C@@]2(C(=O)OC)Cc3cc(Cl)ccc3C2=N1)c1ccc(OC(F)(F)F)cc1 | inactive | 
61 | CC1(C)C(C=C(Cl)Cl)C1C(=O)OC(C#N)c1cccc(Oc2ccccc2)c1 (configuration not stated) | inactive | 
62 | Cc1cc(C)nc(Nc2ccccc2)n1 | inactive | 
63 | O=c1n(Cl)c(=O)n(Cl)c(=O)n1Cl | inactive | 
64 | CO/N=C(/C1=NOCCO1)c1ccccc1Oc1ncnc(Oc2ccccc2Cl)c1F | inactive | 
65 | COCC(=O)N(c1c(C)cccc1C)C(C)C(=O)OC (configuration not stated) | inactive | 
66 | C=CCOC(=O)C(C)(C)OC(=O)c1cc(-n2c(=O)cc(C(F)(F)F)n(C)c2=O)ccc1Cl | inactive | 
67 | COC(=O)c1c(C(F)F)nc(C(F)(F)F)c(C2=NCCS2)c1CC(C)C | inactive | 
68 | CN=C=S | inactive | 
69 | CC(C)NC(=O)N1CC(=O)N(c2cc(Cl)cc(Cl)c2)C1=O | inactive | 
70 | COc1cc(OC)nc(NC(=O)NS(=O)(=O)c2ncccc2OCC(F)(F)F)n1 | inactive | 
71 | COP(=O)(OC)O/C(C)=C/C(=O)N(C)C | inactive | 
72 | CCOc1cc(C(C)(C)C)ccc1C1COC(c2c(F)cccc2F)=N1 (configuration not stated) | inactive | 
